Screening results (PubChem BioAssay)
Pf growth 96h = Primary qHTS for delayed death inhibitors of the malarial parasite plastid, 96 hour incubation; 320,000 compounds, 6.9% hits; AID 504834, 2011; Potency, µM (doses to about 28.7 µM), hits mostly inhibitors; P. falciparum luciferase reporter growth, 96 h; active means well fitted inhibition curve with a large enough effect; inconclusive means small, poorly fitted or top-dose-only effect, or another doubt; inactive means no such curve, though single readings can be large or run the other way
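Two-generation exposure (96 h) targets delayed-death phenotype. Reporter parasites carrying integrated firefly luciferase, in red cells at 2% hematocrit and 0.05% parasitemia final, kept at 37 C, 5% CO2; luminescence loss indicates inhibition.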
NS1 inh = qHTS Assay for Inhibitors of Influenza NS1 Protein Function; Potency, µM (top dose mostly 46.1 µM); 270,000 compounds, 0.4% hits; further: actives are rising curves; nearly all actives have a fitted effect of over 50% in size
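Growth recovery, yeast-based: influenza A NS1 expressed in S. cerevisiae causes slow growth, and suppressors are detected by OD600. The parent strain without NS1 is used as positive control.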
Pf growth 48h = Primary qHTS for delayed death inhibitors of the malarial parasite plastid, 48 hour incubation | 310,000 compounds, 5.9% hits | Potency, µM (top dose mostly 28.7 µM), most hits filed as inhibitors | AID 504832, 2011 | P. falciparum luciferase growth in erythrocytes, 48 h; active means well fitted inhibition curve with a large enough effect; inconclusive means small, poorly fitted or top-dose-only effect, or another doubt; inactive means no such curve, though single readings can be large or run the other way
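Read-out is firefly luciferase luminescence from an integrated reporter in P. falciparum, so falling signal marks reduced parasite growth. Infected erythrocytes were at 2% hematocrit and 0.1% parasitemia (final) in Albumax-supplemented RPMI 1640.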
SARS PLP yeast = qHTS of Yeast-based Assay for SARS-CoV PLP; S. cerevisiae expressing SARS-CoV PLpro, growth rescue; Potency, µM (highest dose often 32.9 µM), actives largely listed as activators; 330,000 compounds, 0.19% hits; further: nearly all actives have a fitted effect of over 55% in size
Numbers stand for hits; [ ] = dose if it differs, or a comment. The list is not random: actives were taken first. Their share in the collection is about 10%. Unless noted, the call rests on the fitted dose curve.

Screening Cc1c(OC(C)C(=O)NCc2ccccn2)ccc2c3c(c(=O)oc12)CCCC3 (stereo unspecified) returned Pf growth 96h 1.65µM, NS1 inh inactive, Pf growth 48h inconclusive and SARS PLP yeast inconclusive.
CCOc1ccc(S(=O)(=O)N2CCC(C(=O)OC(C)C(=O)N3CCOCC3)CC2)cc1 (stereo unspecified) was read as Pf growth 96h inactive, Pf growth 48h inactive and SARS PLP yeast inactive.
For CN(C)c1ccc(/C=C/c2nc3ccccc3c(=O)n2-c2ccc(C(=O)O)cc2)cc1 the results were Pf growth 96h inconclusive, NS1 inh inactive, Pf growth 48h inconclusive and SARS PLP yeast inactive.
Screening COc1cc(OC)cc(-c2cc3nc(C)c(CCC(=O)O)c(C)n3n2)c1 returned Pf growth 96h 9.3µM, NS1 inh inactive and SARS PLP yeast inactive.
`Cc1ccc(-c2csc3nc[nH]c(=S)c23)cc1C` gave Pf growth 96h 10.4µM, NS1 inh inactive, Pf growth 48h inconclusive and SARS PLP yeast inconclusive.
Screening Cc1nn(-c2ccccc2)c(C)c1C(=O)OCC(=O)NC12CC3CC(CC(C3)C1)C2 returned Pf growth 96h 10µM, NS1 inh inactive, Pf growth 48h inconclusive and SARS PLP yeast inactive.
`COCCn1c(SCC(=O)Nc2ccc(S(=O)(=O)N3CCOCC3)cc2)nc2ccccc21` gave Pf growth 96h inactive, NS1 inh inactive, Pf growth 48h 10µM and SARS PLP yeast inactive.
Screening Cc1cc(C)n(-c2nc(Nc3ccccc3C(F)(F)F)nc(-n3nc(C)cc3C)n2)n1 returned Pf growth 96h inactive, NS1 inh inactive, Pf growth 48h 4.15µM and SARS PLP yeast inactive.
CCOc1cc(N2CCOCC2)c(OCC)cc1NC(=O)c1c(-c2ccccc2Cl)noc1C was read as Pf growth 96h inconclusive, Pf growth 48h 5.86µM and SARS PLP yeast inactive.
CC(C)(CN1CCC(Cc2ccccc2)CC1)NS(=O)(=O)c1ccccc1 was read as Pf growth 96h inactive, NS1 inh inactive, Pf growth 48h 12µM and SARS PLP yeast inactive.
For Cc1ccccc1C(=O)NC1CC2CCCC(C1)N2Cc1ccccc1 (stereo unspecified) the results were Pf growth 96h inconclusive, NS1 inh inactive, Pf growth 48h inactive and SARS PLP yeast inactive.
For O=C(/C=C/NNC(=O)c1cccc(Br)c1)c1cccc(Br)c1 the results were NS1 inh inactive, Pf growth 48h 9.3µM and SARS PLP yeast inactive.
Cc1ncc(C[n+]2csc(CCOC(=O)CC34CC5CC(CC(C5)C3)C4)c2C)c(N)n1 was read as Pf growth 96h inactive, NS1 inh inactive, Pf growth 48h inconclusive and SARS PLP yeast inactive.
CC(=O)N[C@@H](CC(=O)O)C(=O)N[C@@H](CCC(=O)O)C(=O)O was read as Pf growth 96h 4.3µM and Pf growth 48h inconclusive.
For Cc1ccccc1-n1ncc2c1CC(C)(C)CC2NC(=O)c1snnc1C (stereo unspecified) the results were Pf growth 96h 5.9µM, NS1 inh inconclusive, Pf growth 48h inconclusive and SARS PLP yeast inactive.
Screening O=C1N=C(N2CCN(c3cccc4ccccc34)CC2)S/C1=C/c1cccs1 returned Pf growth 96h 9.28µM, NS1 inh inactive, Pf growth 48h 8.28µM and SARS PLP yeast inactive.
`CCN(CC)CCN1C(=O)C2C(C(=O)Nc3ccc(C(C)C)cc3)C3C=CC2(O3)C1C(=O)NC1CCCCC1` (stereo unspecified) gave Pf growth 96h inactive, NS1 inh inactive, Pf growth 48h inconclusive and SARS PLP yeast inactive.
`Cc1ccccc1Cn1c(O)c(N=NC(=S)Nc2ccccc2F)c2ccccc21` gave Pf growth 96h inactive, Pf growth 48h 1.5µM and SARS PLP yeast inactive.
Screening Cc1ccc(/C=C2\SC(N3CCCCC3)=NC2=O)cc1 returned Pf growth 96h inactive, NS1 inh inactive, Pf growth 48h inactive and SARS PLP yeast inactive.
COc1cccc(-n2c([S-])c(C(=O)Nc3ccc(C(F)(F)F)cc3)[n+]3ccccc23)c1 was read as Pf growth 96h inactive, Pf growth 48h inconclusive and SARS PLP yeast inactive.
Screening Cc1ccc(S(=O)(=O)N2CCN(C(=O)c3ccco3)CC2)c(C)c1 returned Pf growth 96h 10µM, NS1 inh inactive, Pf growth 48h inactive and SARS PLP yeast inactive.
For COc1ccc(C2=NO[C@@H]3[C@@H]4C[C@@H]([C@H]5C(=O)N(C)C(=O)[C@@H]45)[C@H]23)c(OC)c1 the results were Pf growth 96h inactive, NS1 inh inactive, Pf growth 48h inactive and SARS PLP yeast inactive.
Cc1ccc(SC(C)C(=O)NC2CC2)cc1 (stereo unspecified) was read as Pf growth 96h 10.4µM, NS1 inh inactive, Pf growth 48h 10.4µM and SARS PLP yeast inactive.
`COc1ccc(NC(=O)c2ccc(COc3ccccc3)o2)c(OC)c1` gave Pf growth 96h 8.3µM, NS1 inh inactive, Pf growth 48h inactive and SARS PLP yeast inactive.
`c1ccc(C2CNCCc3ccccc32)cc1` (stereo unspecified) gave Pf growth 96h 1.7µM, NS1 inh inactive, Pf growth 48h inactive[0.00184 µM] and SARS PLP yeast inactive.
Screening O=C(NC1CC1)c1ccc2c(c1)C1C3CCC(C3)C1C(c1ccccc1)N2 (stereo unspecified) returned Pf growth 96h 7.4µM, NS1 inh inactive, Pf growth 48h 9.3µM and SARS PLP yeast inactive.
CCOC(=O)C1(Cc2cccc(Cl)c2)CCCN(C(=O)CCN2CCCC2=O)C1 (stereo unspecified) was read as Pf growth 96h inactive, NS1 inh inactive, Pf growth 48h inactive and SARS PLP yeast inconclusive.
CC(O)CNCCCOc1ccccc1OCc1ccccc1 (stereo unspecified) was read as Pf growth 96h inactive, NS1 inh inactive, Pf growth 48h inconclusive and SARS PLP yeast inactive.
Cc1nc2cc(-c3cccc(F)c3)nn2c(C)c1CCC(=O)NC(C)CCc1ccco1 (stereo unspecified) was read as Pf growth 96h 10µM, NS1 inh inactive and SARS PLP yeast inactive.
O=C(CN1CCN(S(=O)(=O)c2ccccc2)CC1)Nc1ccccc1Cl was read as Pf growth 96h inactive, NS1 inh inactive, Pf growth 48h inactive and SARS PLP yeast inactive.
For Cc1cccc(NC(=S)NC2CCCCC2)n1 the results were Pf growth 96h inactive, NS1 inh inactive, Pf growth 48h 5.2µM and SARS PLP yeast inactive.
`O=C(Nc1nnc(C2CC2)s1)C1CCCCN1S(=O)(=O)c1ccccc1` (stereo unspecified) gave Pf growth 96h inactive, NS1 inh inactive, Pf growth 48h 13µM and SARS PLP yeast inactive.
Screening Cc1ccc(C2c3c(oc4ccc(Cl)cc4c3=O)C(=O)N2CCCN2CCOCC2)o1 (stereo unspecified) returned Pf growth 96h inconclusive, NS1 inh inactive, Pf growth 48h inconclusive and SARS PLP yeast inactive.
CC(C)(C)OC(=O)NCc1ccc(CNC(=O)c2nc[nH]c2C(=O)NCc2ccccc2)cc1 was read as Pf growth 96h 2.9µM, Pf growth 48h 10µM and SARS PLP yeast inactive.
CC(=O)Nc1ccc(C(=O)Nc2cc(C(F)(F)F)ccc2-n2cnc3ccccc32)cc1 was read as Pf growth 96h inactive, NS1 inh inactive, Pf growth 48h inactive and SARS PLP yeast inactive.
For O=C(NCCCn1ccnc1)c1cc(C2CC2)on1 the results were Pf growth 96h 10µM, NS1 inh inactive, Pf growth 48h inactive and SARS PLP yeast inactive.
`Cc1ccc2c(c1)cc1c(=O)n(CC(=O)N3CCCC3)nc(C)n12` gave Pf growth 96h inconclusive, NS1 inh inactive, Pf growth 48h inactive and SARS PLP yeast inactive.
`CCN(CC)S(=O)(=O)c1ccc(C(=O)NCC2CCCCC2)cc1` gave Pf growth 96h inconclusive, NS1 inh inactive, Pf growth 48h inactive and SARS PLP yeast inactive.
